Assay outcomes: PubChem, National Center for Advancing Translational Sciences (NCATS)
Sampled rows, rich in hits. Any-hit rate of the full collection: about 9.5%.
Pf growth 48h – P. falciparum growth inhibition at 48 hours (one generation) | P. falciparum luciferase growth in erythrocytes, 48 h | Potency, µM (doses to about 28.7 µM), for the others: at the highest dose activity change, negative = inhibition, actives largely listed as inhibitors | hit rate 5.9% among 310,000 | AID 504832; note: % is set by controls: 0 for no effect and ±100 for the full control effect
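Read-out is firefly luciferase luminescence from an integrated reporter in P. falciparum, so falling signal marks reduced parasite growth. Infected erythrocytes were at 2% hematocrit and 0.1% parasitemia (final) in Albumax-supplemented RPMI 1640.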
NS1 function inh – blocks influenza NS1 protein function | Potency, µM (series often up to 46.1 µM), for inactives: at the top dose activity, positive = more growth | AID 2326 | hit rate 0.4% among 270,000; calls by dose curve; note: actives are rising curves; nearly all actives have a fitted effect of over 50% in size
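Compounds were scored for reversing the slow growth caused by influenza A NS1 in S. cerevisiae, measured by optical density at 600 nm. Assay medium contained 2% galactose at pH 6.0; NS1-free yeast of the same strain were the positive control.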
SARS PLpro yeast – blocks SARS-CoV papain-like protease in a yeast assay; S. cerevisiae expressing SARS-CoV PLpro, growth rescue; Potency, µM (highest dose often 32.9 µM), for inactives: at the highest dose activity, positive = growth rescue, actives largely listed as activators; hit rate 0.19% among 330,000; AID 485353; calls by dose curve; note: 0% is about no effect; nearly all actives have a fitted effect of over 55% in size
Pf growth 96h – P. falciparum growth inhibition at 96 hours. AID 504834. hit rate 6.9% among 320,000. Potency, µM (doses to about 28.7 µM), inactives show at the top dose activity change, negative = inhibition, hits mostly inhibitors. P. falciparum luciferase reporter growth, 96 h; note: % is set by controls: 0 for no effect and ±100 for the full control effect
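Infected RBCs, 2% Hct / 0.05% parasitemia final; luciferase-reporter P. falciparum; cpd 96 h, 37 C, 5% CO2; luciferase detection reagent; luminescence.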
RE007 growth inh – less growth of the S. pombe RE007 Vpr strain | hit rate 0.21% among 360,000 | Potency, µM (series often up to 92.2 µM), for inactives: top-dose activity change, negative = less growth, hits mostly inhibitors | AID 651644 | S. pombe RE007 Vpr strain, BacTiter-Glo ATP luminescence, 24 h; active = well fitted falling curve with a large enough effect; inconclusive = small, poorly fitted or top-dose-only effect; inactive = no such curve, though single readings can be large or run the other way; note: % is set by controls: 0 for no effect and ±100 for the full control effect; nearly all actives have a fitted effect of over 50% in size
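Fission yeast strain RE007, carrying one chromosomally integrated HIV-1 vpr copy, was seeded at OD 0.01 in PMG+AL medium with 23 nL pinned compound. After 24 h at 30 °C and 99% humidity, viability was read by BacTiter-Glo luminescence.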
Starred values were filed as active, the others as inactive; [ ] = remark or other dose. Unless noted, calls come from the whole dose curve; as a rule, active = well fitted inhibition curve with a large enough effect; inconclusive = small, poorly fitted or top-dose-only effect, or another doubt; inactive = no such curve, though single readings can be large or run the other way. Potency is the fitted concentration of half-maximal effect.

What do the screens show for `O=C(Nc1ccc(Oc2cccnc2)cc1)C1CCN(Cc2ccccc2)CC1`?
Pf growth 48h: inconclusive; NS1 function inh: -8.0%; SARS PLpro yeast: 2.9%; Pf growth 96h: inconclusive; RE007 growth inh: -10.5%

What do the screens show for `COc1cc(C(=O)Nc2ccc3nc(N4CCN(C)CC4)cc(C)c3c2)cc(OC)c1OC`?
Pf growth 48h: 0.329µM*; NS1 function inh: 2.1%; SARS PLpro yeast: 0.0%; Pf growth 96h: -0.6%; RE007 growth inh: -4.6%

How did O=C(N[C@@H]1CCC(=O)N(CC[C@H](Oc2ccccc2)c2ccccc2)CC1)OCc1ccccc1 do in these assays?
Pf growth 48h: 0.415µM*; NS1 function inh: 14.9%; SARS PLpro yeast: -6.1%; Pf growth 96h: 10.4µM*; RE007 growth inh: -23.0%

Results for CC1(C)CC(C(CC(=O)O)c2ccccc2)CCO1 (stereo not drawn) ?
Pf growth 48h: -16.3%; NS1 function inh: -5.0%; SARS PLpro yeast: 10.3%; Pf growth 96h: 1.9%[5.75 µM]; RE007 growth inh: -7.0%

How did Cc1ccc(C(CC(=O)NCCCN(C)C)c2ccc(OC(C)C)cc2)cc1 (stereo not drawn) do in these assays?
Pf growth 48h: inconclusive; NS1 function inh: 3.3%; SARS PLpro yeast: -0.9%; Pf growth 96h: -0.6%; RE007 growth inh: 5.7%

What do the screens show for `CCOC(=O)N1CCN(Cc2ccc3ccccc3c2)CC1`?
Pf growth 48h: 16.6%; NS1 function inh: -1.9%; SARS PLpro yeast: 9.8%; Pf growth 96h: -17.5%; RE007 growth inh: -11.3%

How did CNc1ccc2ncc(-c3cccc(C(=O)N(C)C)c3)n2n1 do in these assays?
RE007 growth inh: 0.2%[18.4 µM]

Results for CC(C)CNC(=O)c1ccccc1NC(=O)Nc1ccccc1 ?
NS1 function inh: -2.9%; SARS PLpro yeast: 6.0%; Pf growth 96h: 10.4µM*; RE007 growth inh: 1.5%

Results for CN(Cc1cnn(C)c1)Cc1nc(-c2ccc(Cl)cc2)no1 ?
Pf growth 48h: 47.6%; NS1 function inh: -1.9%; SARS PLpro yeast: 0.3%; Pf growth 96h: 9.28µM*; RE007 growth inh: -13.8%

How did Cc1ccn2c(Nc3ccc4c(c3)OCO4)c(-c3ccc(O)cc3)nc2c1 do in these assays?
Pf growth 48h: inconclusive; NS1 function inh: 8.7%; SARS PLpro yeast: 0.3%; Pf growth 96h: 11.7µM*; RE007 growth inh: -9.9%

How did CCOc1ccc(NC(=O)CN(C)C(=O)c2c(C)nn(-c3ccccc3)c2Cl)cc1OCC do in these assays?
Pf growth 48h: -11.8%; SARS PLpro yeast: 4.8%; Pf growth 96h: -11.3%; RE007 growth inh: 1.8%

What do the screens show for `Cc1ccc2nc(-c3ccc(N4C(=O)CC(N5CCN(CCO)CC5)C4=O)cc3)sc2c1` (stereo not drawn)?
Pf growth 48h: 78.2%; NS1 function inh: 16.8%; SARS PLpro yeast: -23.1%; Pf growth 96h: 87.6%; RE007 growth inh: 31.6µM*

How did O=C(NCC1CCCO1)C1CC(=O)N(c2ccccc2)C1 (stereo not drawn) do in these assays?
Pf growth 48h: inconclusive; NS1 function inh: -3.5%; SARS PLpro yeast: 1.6%; Pf growth 96h: -17.2%; RE007 growth inh: 27.2%

Results for CC(C)(C)Nc1nc(SCC(=O)Nc2ccccc2)nc(N2CCOCC2)n1 ?
Pf growth 48h: 9.28µM*; NS1 function inh: -4.7%; SARS PLpro yeast: -0.9%; Pf growth 96h: inconclusive; RE007 growth inh: -4.7%

How did Cc1cc(C(=O)COC(=O)c2ccc(O)cc2O)c(C)n1-c1ccccc1 do in these assays?
Pf growth 48h: 123.8%; SARS PLpro yeast: 0.8%; Pf growth 96h: 289.9%; RE007 growth inh: -21.4%

What do the screens show for `COc1cc2[nH]c(=S)n(Cc3ccc(C)cc3)c(=O)c2cc1OC`?
Pf growth 48h: -25.4%; SARS PLpro yeast: 3.8%; Pf growth 96h: 10.4µM*; RE007 growth inh: 6.5%

What do the screens show for `N#Cc1c(NC(=S)NC(=O)c2ccccc2)sc2c1CCN(CCc1ccccc1)C2`?
Pf growth 48h: 4.15µM*; NS1 function inh: inconclusive; SARS PLpro yeast: 2.6%; Pf growth 96h: 2.62µM*

Results for COc1cccc(C(=O)C2CN(c3ccccc3)CC2c2ccc(Cl)cc2)c1 (stereo not drawn) ?
Pf growth 48h: 10.4µM*; NS1 function inh: -3.0%; SARS PLpro yeast: 0.4%; Pf growth 96h: 10.4µM*; RE007 growth inh: -7.8%

How did Cc1ccc(C(=O)NCC2CCCN2S(=O)(=O)c2cccs2)cc1C (stereo not drawn) do in these assays?
Pf growth 48h: inconclusive; SARS PLpro yeast: 0.7%; Pf growth 96h: inconclusive; RE007 growth inh: 4.4%

How did CC(C)CC1Nc2ncnc(N3CCN(c4ccccn4)CC3)c2N(Cc2ccc(Cl)cc2)C1=O (stereo not drawn) do in these assays?
SARS PLpro yeast: -1.5%; RE007 growth inh: 4.3%

Results for CC[C@@H]1C=C(C)C[C@H](C)C[C@H](OC)[C@H]2O[C@@](O)(C(=O)C(=O)N3CCCC[C@H]3C(=O)O[C@H](/C(C)=C/[C@@H]3CC[C@@H](O)[C@H](OC)C3)[C@H](C)[C@@H](O)CC1=O)[C@H](C)C[C@@H]2OC ?
Pf growth 48h: 2.33µM*; NS1 function inh: -26.6%; SARS PLpro yeast: -38.0%; Pf growth 96h: 2.62µM*

How did CC(=O)c1ccc2c(c1)C1C=CCC1C(c1ccncc1)N2 (stereo not drawn) do in these assays?
Pf growth 48h: -9.2%; NS1 function inh: 16.5%; SARS PLpro yeast: -1.8%; Pf growth 96h: 132.0%; RE007 growth inh: 1.8%

Results for CC(/C=C/c1ccccc1)=N\NC(=O)c1ccncc1 ?
Pf growth 48h: -27.2%; NS1 function inh: -14.7%; SARS PLpro yeast: 0.0%; Pf growth 96h: 8.8%; RE007 growth inh: -2.9%

What do the screens show for `O=C(NCc1ccc2c(c1)OCO2)C1CCCN1S(=O)(=O)c1ccc(F)cc1` (stereo not drawn)?
Pf growth 48h: 2.33µM*; NS1 function inh: -68.7%; SARS PLpro yeast: 2.7%; Pf growth 96h: 34.3%; RE007 growth inh: -10.4%

Results for COc1cc(-c2nc3cnccn3c2Nc2ccc3c(c2)OCCO3)ccc1O ?
Pf growth 48h: inconclusive; NS1 function inh: -33.4%; SARS PLpro yeast: 0.0%; Pf growth 96h: 40.7%; RE007 growth inh: -18.5%

How did Oc1ccccc1C=NC1=NN(c2cccc(C(F)(F)F)c2)CC1 do in these assays?
Pf growth 48h: 35.1%; NS1 function inh: -36.0%; SARS PLpro yeast: -68.2%; Pf growth 96h: 2.08µM*; RE007 growth inh: -1.8%

What do the screens show for `O=C(CN(c1ccccc1F)S(=O)(=O)c1ccccc1)Nc1ccc2c(c1)OCCO2`?
Pf growth 48h: 14.3%; NS1 function inh: 16.9%; SARS PLpro yeast: 2.6%; Pf growth 96h: 4.15µM*; RE007 growth inh: -15.0%

How did CCOc1ccccc1N(CC(=O)NC1CCCC1)S(=O)(=O)c1ccc(C)cc1 do in these assays?
Pf growth 48h: inconclusive; NS1 function inh: -16.5%; SARS PLpro yeast: -2.7%; Pf growth 96h: 27.1%; RE007 growth inh: -1.5%

How did CCN(CC)S(=O)(=O)c1cc(NC(=O)CCNC(=O)c2ccco2)ccc1C do in these assays?
Pf growth 48h: 9.28µM*; NS1 function inh: inconclusive; SARS PLpro yeast: inconclusive; Pf growth 96h: 6.57µM*; RE007 growth inh: -13.7%

Results for CC1=CC(C)(C)Nc2ccc(OC(=O)CN3C(=O)c4cccc5cccc(c45)C3=O)cc21 ?
Pf growth 48h: 7.38µM*; NS1 function inh: inconclusive; SARS PLpro yeast: -7.1%; Pf growth 96h: inconclusive; RE007 growth inh: -19.2%

How did O=C(NCCN1CCOCC1)c1ccc(NS(=O)(=O)c2cccc([N+](=O)[O-])c2)cc1 do in these assays?
Pf growth 48h: 1.3%; SARS PLpro yeast: 1.6%; Pf growth 96h: 28.7%; RE007 growth inh: 1.2%
